# Screens deposited in PubChem by National Center for Advancing Translational Sciences (NCATS).
# Sampled rows, rich in hits. Any-hit rate of the full collection: about 9.2%.
# Rab9 promoter act = activators of Rab9 promoter. Potency, µM (titrated, usually from 9.22 µM), inactives show at the top dose activation, negative = inhibition, actives largely listed as activators. 2.8% of 320,000 active. Huh7 Rab9 promoter-luciferase reporter, luminescence, 24 h; note: % of control where 0% means no effect; nearly all actives have a fitted effect of over 60% in size
#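 Promoter activation is measured as luciferase luminescence in Huh7 cells stably transfected with a Rab9 promoter–luciferase construct, following 24 h compound exposure at 37 °C and 10 min reagent incubation at ambient temperature.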
# ELG1 genotox = inducers of genotoxicity in HEK293T ELG1-luciferase cells; Potency, µM (series often up to 46 µM), for the others: top-dose activity change, positive = activation, usual class: activators; AID 504466; 1.3% of 330,000 active; HEK293T ELG1-luciferase reporter, luminescence, 16 h; note: % of control where 0% means no effect; nearly all actives have a fitted effect of over 60% in size
#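 Screening used a luciferase reporter fused to human ELG1 in HEK293T cells. Luminescence was read on a CCD plate imager after 16 hr exposure and 30 min ONE-Glo incubation.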
# SMN2 splice up = increases expression of the SMN2 splice variant; 2.8% of 210,000 active; AID 1458; Potency, µM (series often up to 46.1 µM), for inactives: at the highest dose activity change, positive = activation, actives largely listed as activators; HEK293 SMN2-luciferase splicing reporter, luminescence, 30-36 h; note: % of control where 0% means no effect; nearly all actives have a fitted effect of over 55% in size
#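 HEK293 cells carry an SMN2 minigene-luciferase reporter in which exon 7 inclusion puts luciferase in frame. Cells were seeded at 2000 cells/well, attached for 10-12 hours, then exposed to compounds for 30-36 hours at 37C before ONE-Glo luminescence.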
# NPC1 prom act = activators of NPC1 promoter. Huh7 NPC1 promoter luciferase reporter, 24 h. Potency, µM (doses to about 9.22 µM), for inactives: top-dose activation, most hits filed as activators. 2.4% of 320,000 active; note: % of control where 0% means no effect; nearly all actives have a fitted effect of over 60% in size
#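 Stably transfected Huh7 (NPC1 promoter→luciferase), 1500 cells/well in Opti-MEM + 10% FBS, 2 h settle, then compound 24 h at 37 °C. Luminescence after 10 min with Amplite reagent.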
# ELG1 DNA repair = ELG1-dependent DNA repair inhibition | HEK293T ELG1-luciferase reporter, luminescence, 16 h; DNA damage induced by 5-fluorouridine | 2.3% of 330,000 active | Potency, µM (doses to about 46.1 µM), for the others: at the highest dose activity change, negative = inhibition, actives largely listed as inhibitors | AID 504467; note: % is set by controls: 0 for no effect and ±100 for the full control effect; nearly all actives have a fitted effect of over 55% in size
#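 Cells (2,000 per well) received 5-fluorouridine plus test compound or DMSO and were incubated 16 hr at 37 °C, 5% CO2. Luciferase activity was read by luminescence 30 min after ONE-Glo addition; signal suppression marked inhibition of damage-induced ELG1 function.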
# FLuc modulator = firefly luciferase modulation, counter-screen for miR-21 project; Potency, µM (doses to about 57.5 µM), inactives show at the highest dose activity change, negative = inhibition, most hits filed as inhibitors; 6.9% of 360,000 active; purified FLuc, Km substrates, luminescence inhibition; P08659;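 note: plate controls were vehicle for no effect and reference inhibitor for full effect; nearly all actives have a fitted effect of over 55% in size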
#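 Purified P. pyralis luciferase (10nM final) with 10uM D-luciferin and 10uM ATP (Km levels) in 50mM Tris acetate pH 7.5, 10mM Mg acetate, 0.01% Tween-20, 0.05% BSA; qHTS 6-point titration, ~60 µM downward; luminescence read.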
# ELG1 FLuc counter = luciferase inhibition in cell-free luciferin readout for ELG1 hits | shares compounds with ELG1 DNA repair | cell-free firefly luciferase luminescence counter-screen, ViewLux | Potency, µM (series often up to 46.1 µM), inactives show top-dose activity change, negative = inhibition, usual class: inhibitors | 3% of 350 active | AID 624247; note: % is set by controls: 0 for no effect and ±100 for the full control effect
# ELG1 Luc conf = confirmation of human ELG1-dependent DNA repair inhibitors | shares compounds with ELG1 DNA repair | HEK293T ELG1-luciferase levels, luminescence; cells co-treated with 5-fluorouridine | Potency, µM (top dose mostly 46.1 µM), without a hit: at the top dose activity change, negative = inhibition, most hits filed as inhibitors | 68% of 670 active; note: % is set by controls: 0 for no effect and ±100 for the full control effect; nearly all actives have a fitted effect of over 55% in size
# Target sequence (Q96QE3 whole entry, looked up): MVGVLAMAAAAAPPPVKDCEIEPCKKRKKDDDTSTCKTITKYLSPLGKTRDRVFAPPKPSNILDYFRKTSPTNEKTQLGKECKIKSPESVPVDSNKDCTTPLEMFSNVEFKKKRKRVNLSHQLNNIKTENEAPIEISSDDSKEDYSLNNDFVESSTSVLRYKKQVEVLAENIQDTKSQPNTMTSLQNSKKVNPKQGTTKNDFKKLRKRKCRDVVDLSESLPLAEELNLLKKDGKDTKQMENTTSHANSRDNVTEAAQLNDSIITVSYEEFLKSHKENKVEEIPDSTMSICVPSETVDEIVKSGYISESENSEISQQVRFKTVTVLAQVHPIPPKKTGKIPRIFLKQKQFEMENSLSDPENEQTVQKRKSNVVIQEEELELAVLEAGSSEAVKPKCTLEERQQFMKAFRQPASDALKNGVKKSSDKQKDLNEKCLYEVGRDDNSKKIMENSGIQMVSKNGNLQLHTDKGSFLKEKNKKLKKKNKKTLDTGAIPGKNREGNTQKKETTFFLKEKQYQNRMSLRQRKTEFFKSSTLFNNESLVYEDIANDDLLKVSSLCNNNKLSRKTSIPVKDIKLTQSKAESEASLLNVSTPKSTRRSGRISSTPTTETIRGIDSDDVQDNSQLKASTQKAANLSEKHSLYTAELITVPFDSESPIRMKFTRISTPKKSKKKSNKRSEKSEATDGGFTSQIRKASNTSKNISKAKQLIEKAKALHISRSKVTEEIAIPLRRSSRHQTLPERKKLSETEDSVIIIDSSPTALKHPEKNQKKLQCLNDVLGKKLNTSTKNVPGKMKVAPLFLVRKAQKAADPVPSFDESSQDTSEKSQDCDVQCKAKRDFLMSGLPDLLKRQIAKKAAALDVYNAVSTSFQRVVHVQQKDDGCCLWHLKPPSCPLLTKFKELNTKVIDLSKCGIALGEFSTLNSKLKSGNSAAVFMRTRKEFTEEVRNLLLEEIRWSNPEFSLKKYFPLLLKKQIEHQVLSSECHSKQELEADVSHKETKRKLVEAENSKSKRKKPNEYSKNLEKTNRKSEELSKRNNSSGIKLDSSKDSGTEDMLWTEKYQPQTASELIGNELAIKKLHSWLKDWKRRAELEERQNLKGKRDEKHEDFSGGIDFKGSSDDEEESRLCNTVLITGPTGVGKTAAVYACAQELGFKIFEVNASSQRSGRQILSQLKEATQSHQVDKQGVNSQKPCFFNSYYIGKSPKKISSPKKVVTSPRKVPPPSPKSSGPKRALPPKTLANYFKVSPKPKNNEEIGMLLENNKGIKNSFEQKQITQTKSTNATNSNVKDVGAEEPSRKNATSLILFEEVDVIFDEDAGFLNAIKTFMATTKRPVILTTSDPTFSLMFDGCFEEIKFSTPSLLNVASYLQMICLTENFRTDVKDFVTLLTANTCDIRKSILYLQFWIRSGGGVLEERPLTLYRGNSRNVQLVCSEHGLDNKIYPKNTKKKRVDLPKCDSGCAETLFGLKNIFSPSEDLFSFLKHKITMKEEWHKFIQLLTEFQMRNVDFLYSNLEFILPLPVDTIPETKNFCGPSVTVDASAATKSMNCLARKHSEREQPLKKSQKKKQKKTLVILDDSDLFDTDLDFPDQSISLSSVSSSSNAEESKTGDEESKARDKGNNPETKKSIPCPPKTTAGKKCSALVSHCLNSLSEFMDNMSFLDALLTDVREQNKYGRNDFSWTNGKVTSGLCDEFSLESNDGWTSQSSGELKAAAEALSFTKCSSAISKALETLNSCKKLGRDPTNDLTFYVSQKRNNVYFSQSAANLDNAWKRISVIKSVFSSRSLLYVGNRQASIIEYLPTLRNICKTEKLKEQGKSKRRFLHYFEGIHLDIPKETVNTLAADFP
# ELG1 MMS Luc = MMS-stimulated human ELG1 repair inhibition, confirmed; shares compounds with ELG1 DNA repair; 53% of 670 active; HEK293T luciferase-tagged ELG1 level, MMS stimulated; Potency, µM (highest dose often 46.1 µM), for the others: at the highest dose activity change, negative = inhibition, actives largely listed as inhibitors; AID 624249; note: % is set by controls: 0 for no effect and ±100 for the full control effect; nearly all actives have a fitted effect of over 60% in size
# ELG1 5FU viab = confirmation of ELG1 repair inhibitors: viability with 5FU. shares compounds with ELG1 DNA repair. cell viability with 5-FU, ELG1-dependent repair. Potency, µM (highest dose often 46.1 µM), for inactives: top-dose activity change, negative = viability loss, most hits filed as cytotoxic. 670 tested, under 10 active. AID 624250;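 note: ELG1-luc HEK293T cells cotreated with 5-fluorouridine at 10 µM final; viability measured 16 h after compound addition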
# ELG1 MMS cell = confirmation of ELG1 repair inhibitors: viability with MMS; shares compounds with ELG1 DNA repair; Cell viability with MMS, ELG1-dependent DNA repair; Potency, µM (series often up to 46.1 µM), for the others: top-dose activity change, negative = viability loss, actives largely listed as cytotoxic; 33% of 670 active; AID 624251;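 note: ELG1-luc HEK293T cells co-treated with 10 µM MMS; viability read 16 h after compound addition; % is set by controls: 0 for no effect and ±100 for the full control effect; nearly all actives have a fitted effect of over 60% in size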
# Cell viab unstim = affects unstimulated cell viability, ELG1 hit counter-screen; Potency, µM (titrated, usually from 45.9 µM), for the others: at the highest dose activity change, negative = loss of viability, most hits filed as cytotoxic; shares compounds with ELG1 DNA repair; cell viability counter-screen, unstimulated, luminescence; 8% of 900 active;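 note: compound exposure lasted 16 hours before reading; % is set by controls: 0 for no effect and ±100 for the full control effect; nearly all actives have a fitted effect of over 55% in size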
# FLuc enzyme = inhibits purified firefly luciferase, counter-screen for ELG1 hits. shares compounds with ELG1 DNA repair. purified firefly luciferase, luminescence counter-screen. Potency, µM (titrated, usually from 57.5 µM), for inactives: at the highest dose activity, negative = inhibition, most hits filed as inhibitors. 10% of 350 active; note: % is set by controls: 0 for no effect and ±100 for the full control effect
# * = called active by the depositor; u = inconclusive; x = not tested or not shown; ! = not confirmed by another sample; [ ] = remark or other dose. Calls come from the whole dose curve; as a rule, active = well fitted curve in the direction sought with a large enough effect; inconclusive = small, poorly fitted or top-dose-only effect, or another doubt; inactive = no such curve, though single readings can be large; an effect the other way counts as inactive or inconclusive. Potency is the fitted concentration of half-maximal effect.
SMILES,Rab9 promoter act,ELG1 genotox,SMN2 splice up,NPC1 prom act,ELG1 DNA repair,FLuc modulator,ELG1 FLuc counter,ELG1 Luc conf,ELG1 MMS Luc,ELG1 5FU viab,ELG1 MMS cell,Cell viab unstim,FLuc enzyme
Cc1noc(-c2ccc(-c3noc(-c4ccc(F)cc4)n3)cc2)n1,x,x,x,x,x,-6%,x,x,x,x,x,x,x
COc1ccc(Br)cc1C(=O)NC(=S)Nc1ccc(CN2CCOCC2)cc1,-1%,-12%,x,-6%,u,-12%,x,x,x,x,x,x,x
CCC1CCCCN1CCCNC(=O)c1ccc2nc(N3CCC(C)CC3)sc2c1 (configuration not stated),-38%,0.16µM*,x,-13%,u,u,102%,x,x,x,x,-12%,u
O=C(C[n+]1cc(-c2ccccc2)n2c1CCCCC2)c1ccc(Cl)cc1,-9%,-8%,8%,-1%,5%,0%,x,x,x,x,x,x,x
CCSc1nnc(NC(=O)c2csc(C)c2)s1,2.2µM*,u,14µM*,2.8µM*,u,-17%,59%,x,x,x,x,10%,u
CCOc1ccc(NC(=O)CN(C)C(=O)C2CCN(c3ncnc4sc(C)c(C)c34)CC2)cc1OCC,-3%,-19%,x,1%,15µM*,2%,u,16µM*,25µM*,u,u,-14%,1%
CCOC(=O)c1c(C)[nH]c(CCC(=O)NCc2cccc(C)c2)c1C,x,x,x,x,x,-3%,x,x,x,x,x,x,x
Cn1cnc2c(F)c(Nc3ccc(Br)cc3Cl)c(C(=O)NOCCO)cc21,x,x,x,x,x,x,x,x,x,x,x,-25%,x
Oc1cc2cc(-c3csc(-c4ccc(F)cc4)n3)cc3c2n1CCC3,x,x,x,x,x,x,x,x,x,x,x,1%,x
CCc1ccc(NC(=O)CNC(=O)c2nn(-c3ccc(OC)cc3)c(=O)c3ccccc23)cc1,-11%,-12%,x,-4%,-14%,3%,1%,14µM*,16%,u,-3%,u,-9%
c1ccc(CC2CCN(c3ncnc4sccc34)CC2)cc1,-29%,-5%,-41%,-37%,1.6µM*,-14%,31%,23%,1.6µM*,-10%,2µM*,u,u
O=C(Nc1ccc(N2CCCC2)c(Cl)c1)c1ccc([N+](=O)[O-])cc1,11%,7%,4%,3%,1.8µM*,-11%,x,u,-14%,u,-5%,-3%,x
Cc1ccccc1N1CCN(C2=NC(=O)/C(=C/c3cn[nH]c3-c3ccccc3)S2)CC1,-2%,1%,3%,-1%,0.82µM*,4%,33%,1.3µM*,0%,u,1%,0%,-3%
CCN1CCN(c2nc3c(C)cccn3c(=O)c2/C=C(\C#N)C(=O)NCCOC)CC1,-3%,0%,x,4%,-1%,1%,x,x,x,x,x,x,x
Cc1ccc(-c2csc(Cc3nc(-c4ccc5c(c4)CCC(=O)N5)cs3)n2)cc1,1%,-24%,x,-5%,-21%,u,x,x,x,x,x,x,x
CN(C)c1cccc(C(=O)N2CCC(c3ccncc3)CC2)c1,x,x,x,x,x,-3%,x,x,x,x,x,x,x
COC(=O)c1ccccc1NC(=O)C1CCN(c2ncnc3c2nc2n3CCCCC2)CC1,0%,-8%,x,-2%,u,6%,-2%,11µM*,u,u,1%,-8%,-11%
CCn1c(N2CCN(CC(=O)c3c[nH]c4ccccc34)CC2)nc2c1c(=O)[nH]c(=O)n2C,1%,-9%,-10%,0%,0%,-14%,17%,u,-4%,u,-1%,-9%,1%
COc1ccc2ccccc2c1/C=N/NC(=S)Nc1cc(S(=O)(=O)N2CCOCC2)ccc1N1CCOCC1,-12%,1%,-7%,-1%,1.6µM*,-13%,x,u,11%,u,u,13%,x
COc1ccccc1-c1nc2c(c(SCC(=O)N3CCCCC3)n1)Cc1c(CO)cnc(C)c1O2,-1%,-8%[9.26 µM],x,0%,8.2µM*,-1%,-49%,10µM*,u,u,u,u,-6%
COc1cccc(/C=C/C(=O)OCC(=O)c2ccccc2)c1OC,x,u,x,x,u,x,x,x,x,x,x,-3%,x
Cc1ccc(NC(=O)c2ccc(OC(=O)c3ccco3)cc2)cc1,2.8µM*,8.2µM*,13µM*,2µM*,u,-11%,76%,x,x,x,x,-1%,-11%
COc1ccc(NC(=O)CNC(=O)c2nn(-c3ccc(OC)c(Cl)c3)c(=O)c3ccccc23)c(OC)c1,10%,-8%,x,0%,5.8µM*,2%,-3%,3.5µM*,-2%,10%,-1%,u,-13%
